Screens deposited in PubChem by National Center for Advancing Translational Sciences (NCATS).
Shown are actives, neighbours in structure and some others; about 21% of the full set was active somewhere.
TDP1 cell CPT – DT40-hTDP1 cell growth loss with CPT; chicken DT40 Tdp1-/-;hTDP1 cells + 20 nM CPT, ATP luminescence, 48 h; Potency, µM (titrated, usually from 46.2 µM), actives largely listed as inhibitors; 420,000 tested, 12% active; further: nearly all actives have a fitted effect of over 55% in size
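Cell growth measured by CellTiter-Glo luminescence after a minimum 48 h, 37 C compound exposure with 20 nM CPT in Tdp1-knockout DT40 cells stably expressing hTDP1, seeded 400/well; qHTS titration format.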
IL-1B inflam inh – inhibitors of inflammasome signaling (IL-1 beta secretion). THP-1 LPS/ATP IL-1B secretion, AlphaLISA, 16 h; stronger effect = lower value. activity change, % at 57.5 µM. 360,000 tested, 4.7% active. AID 743279; in the data active means activity change below about -50%; inconclusive means mostly about -30% to -49%
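THP-1 cells pretreated 1 hr with compounds (up to 57.5 uM final), then stimulated with LPS (250 ng/mL final) plus ATP (1.25 mM final); secreted IL-1B measured by AlphaLISA after 16 hr, decreased signal indicating inhibition.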
Gal4-VP16 FLuc – counter-screen for ROR gamma inhibitors: Gal4-VP16 reporter | Drosophila S2 Gal4-VP16 UAS-luciferase, luminescence, 20 h | Potency, µM (highest dose often 53.6 µM), usual class: inhibitors | 310,000 tested, 3.5% active;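 further: Gal4-VP16 expression switched on by copper sulfate through the metallothionein promoter; nearly all actives have a fitted effect of over 50% in size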
ELG1 DNA repair – ELG1-dependent DNA repair inhibition; Potency, µM (titrated, usually from 46.1 µM), usual class: inhibitors; 330,000 tested, 2.3% active; HEK293T ELG1-luciferase reporter, luminescence, 16 h; DNA damage induced by 5-fluorouridine; further: nearly all actives have a fitted effect of over 55% in size
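5-Fluorouridine DNA damage + compound/DMSO, 2,000 cells/well, 16 h, 37 °C/5% CO2. ONE-Glo, 30 min RT, luminescence. Readout = decrease in reporter signal.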
TDP1 cell noCPT – qHTS for Inhibitors of human tyrosyl-DNA phosphodiesterase 1 (TDP1): qHTS in cells in absence of CPT | DT40 Tdp1-/- hTDP1 cells, no CPT, ATP luminescence, 48 h | Potency, µM (series often up to 46.2 µM), usual class: inhibitors | 420,000 tested, 15% active | AID 686978, 2013; further: nearly all actives have a fitted effect of over 55% in size
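Growth of hTDP1-complemented DT40 Tdp1-knockout cells is measured by ATP luminescence after at least 48 hr compound exposure at 37 °C, with DMSO substituting for the 20 nM CPT used in the parallel screen.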
RORgamma inh – ROR gamma (mouse) transcription inhibition | P51450 | Drosophila S2 Gal4-RORgamma UAS-luciferase reporter, 20 h | Potency, µM (doses to about 53.6 µM), usual class: inhibitors | 310,000 tested, 5.4% active | AID 2551; further: nearly all actives have a fitted effect of over 60% in size
Target sequence (P51450 whole entry, looked up, the tested form may be a part): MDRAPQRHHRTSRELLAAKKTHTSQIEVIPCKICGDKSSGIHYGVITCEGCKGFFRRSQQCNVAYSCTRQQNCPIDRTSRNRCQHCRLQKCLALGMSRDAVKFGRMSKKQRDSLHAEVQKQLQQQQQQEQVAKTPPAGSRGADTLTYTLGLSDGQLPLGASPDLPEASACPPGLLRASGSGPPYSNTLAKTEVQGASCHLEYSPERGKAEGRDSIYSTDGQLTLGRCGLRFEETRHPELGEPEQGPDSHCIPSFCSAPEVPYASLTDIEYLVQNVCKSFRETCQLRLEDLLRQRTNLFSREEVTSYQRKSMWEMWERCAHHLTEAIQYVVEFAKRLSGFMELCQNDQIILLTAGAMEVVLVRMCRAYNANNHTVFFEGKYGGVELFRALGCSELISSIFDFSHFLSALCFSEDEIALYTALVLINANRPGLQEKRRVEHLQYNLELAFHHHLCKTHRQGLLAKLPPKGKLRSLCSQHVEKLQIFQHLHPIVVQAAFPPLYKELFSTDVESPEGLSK
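Drosophila Schneider cells stably carrying a metallothionein-driven Gal4 DBD–ROR gamma fusion and a UAS-Photinus luciferase reporter were exposed to compound for 1 hr, then induced with copper sulfate (700 uM final) for 20 hr at ambient temperature before luminescence reading.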
Numbers stand for hits; i = inactive; ? = inconclusive; nt = no result shown; [ ] = dose if it differs, or a comment. Unless noted, the call rests on the fitted dose curve; in most records, active means well fitted curve in the direction sought with a large enough effect; inconclusive means small, poorly fitted or top-dose-only effect, or another doubt; inactive means no such curve, though single readings can be large; an effect the other way counts as inactive or inconclusive.

SMILES	TDP1 cell CPT	IL-1B inflam inh	Gal4-VP16 FLuc	ELG1 DNA repair	TDP1 cell noCPT	RORgamma inh
CC(NC(=O)c1ccc2ccccc2n1)c1ccccc1 (stereo unspecified)	?	i	i	i	?	i
C[C@@H]1COC(=O)[C@@H](CC(=O)OC(C)(C)C)C/C=C\C[C@H](CC(=O)NCCO)C(=O)N1	i	i	nt	i	i	nt
CCCC[C@@H]1Cc2[nH][nH]c(=O)c2[C@H](c2cccc3ccccc23)O1	i	i	nt	nt	i	nt
O=C(CN1CCC(n2nnc3cc(F)ccc32)CC1)N1CCCc2ccccc21	?	i	i	?	?	i
Nc1nc(-c2cccc(NS(=O)(=O)c3ccccc3)c2)cs1	?	i	17.8µM	?	?	?
CCOC(=O)c1nnn(CC(=O)N2N=C(c3cc(C)ccc3C)CC2c2ccc(OC)cc2)c1C(=O)OCC (stereo unspecified)	29µM	i	i	i	15µM	i
OCC1(Cc2cccc(F)c2)CCN(Cc2ccc3cccc(F)c3n2)CC1	?	-72	i	i	?	i
NC[C@@H]1O[C@H](C23CC4CC(CC(C4)C2)C3)Cc2c1ccc(O)c2O	23.1µM	i	?	i	23.1µM	?
CCC(=O)c1ccc(OC(C)C(=O)NC2(C#N)CCCCC2)cc1 (stereo unspecified)	i	i	i	i	i	i
O=C(NCC(c1ccc2c(c1)OCO2)N1CCN(c2ccccc2)CC1)c1ccccc1F (stereo unspecified)	7.3µM	nt	nt	nt	12µM	nt
O=C(CNC(=O)c1ccccc1)NCCc1ccc(O)c(O)c1	nt	nt	i	i	nt	i
Cc1cccc(NC(=O)COC(=O)CC2CCCC2)c1C	i	i	nt	i	i	nt
CC(=O)N1CCN(S(=O)(=O)c2cccc(C(=O)OCC(=O)N(Cc3ccccc3)C(C)(C)C)c2)CC1	i	i	nt	i	i	nt
CCOC(=O)/C=C/C(=O)Nc1ccc(S(=O)(=O)Nc2c(C)cc(C)cc2C)cc1	7.3µM	-72	i	?	16µM	i
Cc1c(OCC(F)(F)F)ccnc1CSc1nc2ccccc2[nH]1	?	?	i	?	23.1µM	i
Cn1cncc1C#Cc1c(-c2ccc(S(C)(=O)=O)cc2)sc2ccccc12	13µM	i	nt	?	12µM	nt
CC(c1ccccc1)N1C(=O)/C(=C/c2ccncc2)SC1=S (stereo unspecified)	?	-50	16µM	?	23µM	?
Cc1ccc(CNc2ccc(N3CCOCC3)cc2)cc1	i	i	i	?	?	i
Cc1noc(C)c1C(=O)Nc1cccc2ncccc12	i	i	i	i	i	i
Cc1ccc2nc(-c3cccc(Br)c3)cc(C(=O)NC3=NCCS3)c2c1	?	i	4.5µM	21µM	?	2.5µM
CCCn1c(-c2ccc(F)cc2)nc2c(NCC3CCN(C)CC3)nc(C)nc21	nt	nt	i	nt	nt	i
COCCn1c(=NC(=O)CSCC(=O)NC2CCCCC2)sc2cc(OC)ccc21	23µM	i	i	?	21µM	i
CCCCNS(=O)(=O)CCNCc1ccco1	i	i	nt	i	i	nt
Cc1ccc(CNC(=O)CCSCc2ccc(C)cc2)cc1	i	i	i	i	i	i
Cc1cn([C@H]2C[C@H](O)[C@@H](/C=C/C(=O)NCCC(C)C)O2)c(=O)[nH]c1=O	i	i	nt	nt	i	nt
Cc1cc(C(=O)NCCN2CCN(c3cccc(Cl)c3)CC2)n(-c2ccccc2)n1	5.8µM	i	i	8.2µM	4.1µM	i
CCC(C)N1C(=O)/C(=C/c2c(NCCCOC(C)C)nc3c(C)cccn3c2=O)SC1=S (stereo unspecified)	?	i	i	i	9.2µM	i
Nc1c(C(=O)Nc2ccccc2)sc2nc(N3CCOCC3)c3c(c12)CCCC3	?	i	nt	nt	9.2µM	nt
